In PubChem BioAssay (NCATS):
Records with an inconclusive call do not appear. Active and inactive are the calls of the source. Calls follow the shape of the dose curve; as a rule, active = well fitted curve in the direction sought with a large enough effect; inconclusive = small, poorly fitted or top-dose-only effect, or another doubt; inactive = no such curve, though single readings can be large; an effect the other way counts as inactive or inconclusive.

Assays:
[1] = molecular target: Nuclear receptor subfamily 1 group I member 3 (Homo sapiens) (UniProt Q14994); experiment: Primary qHTS for agonist of constitutive androstane receptor (CAR) against the NCATS DSHEA and TCM libraries (AID 1794839);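 also: HepG2 cells expressing human CAR with a CYP2B6 reporter plus PK11195 antagonist; 0% is about no effect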
Nuclear receptor subfamily 1 group I member 3 (Homo sapiens), sequence (Q14994 whole entry, looked up): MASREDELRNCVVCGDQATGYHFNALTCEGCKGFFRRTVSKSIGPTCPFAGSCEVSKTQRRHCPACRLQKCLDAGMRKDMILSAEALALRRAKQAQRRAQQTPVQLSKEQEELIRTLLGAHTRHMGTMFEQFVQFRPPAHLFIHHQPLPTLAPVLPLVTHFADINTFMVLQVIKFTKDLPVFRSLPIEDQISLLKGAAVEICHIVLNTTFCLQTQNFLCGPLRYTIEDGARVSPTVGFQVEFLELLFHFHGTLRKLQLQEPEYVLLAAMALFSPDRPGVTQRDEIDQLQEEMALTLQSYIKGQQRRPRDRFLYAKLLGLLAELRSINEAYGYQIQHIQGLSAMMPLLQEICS
In short: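 Agonist mode in presence of hCAR antagonist PK11195 (0.75 µM final): test substances, 24 h, 37 °C, on HepG2-CYP2B6-hCAR cells. Same-well readouts: fluorescence viability, then ONE-Glo luminescence; CITCO as reference agonist.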

[2] = HepG2 viability counterscreen (readout 2: ATP content) against the NCATS DSHEA and TCM libraries (AID 1794840);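 also: HepG2 cells exposed to substances for about 24 h; 0% is about no effect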
In short: (§1)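 Readout 1: cellular protease activity, GF-AFC substrate (25 uM final, 30 min, fluorescence 380/510 nm). Readout 2: ATP content by CellTiter-Glo luminescence after 30 min at RT. Both follow ~24 h exposure of HepG2 cells (1,000/well) to substances.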

[3] = HepG2 viability counterscreen (readout 1: protease activity) against the NCATS DSHEA and TCM libraries (AID 1794841);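 also: cells exposed to compounds for about 24 h before the protease read; 0% is about no effect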
In short: as §1

[4] = molecular target: Cytochrome P450 2C19 (Homo sapiens) (UniProt P33261); experiment: qHTS for inhibitors of CYP2C19 against the NCATS DSHEA and TCM libraries (AID 1919974);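 also: luminescence from luciferin released by CYP2C19 oxidation of a pro-luciferin substrate; % is scaled to controls: 0 for no effect and ±100 for the full control effect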
Cytochrome P450 2C19 (Homo sapiens), sequence (P33261 whole entry, looked up): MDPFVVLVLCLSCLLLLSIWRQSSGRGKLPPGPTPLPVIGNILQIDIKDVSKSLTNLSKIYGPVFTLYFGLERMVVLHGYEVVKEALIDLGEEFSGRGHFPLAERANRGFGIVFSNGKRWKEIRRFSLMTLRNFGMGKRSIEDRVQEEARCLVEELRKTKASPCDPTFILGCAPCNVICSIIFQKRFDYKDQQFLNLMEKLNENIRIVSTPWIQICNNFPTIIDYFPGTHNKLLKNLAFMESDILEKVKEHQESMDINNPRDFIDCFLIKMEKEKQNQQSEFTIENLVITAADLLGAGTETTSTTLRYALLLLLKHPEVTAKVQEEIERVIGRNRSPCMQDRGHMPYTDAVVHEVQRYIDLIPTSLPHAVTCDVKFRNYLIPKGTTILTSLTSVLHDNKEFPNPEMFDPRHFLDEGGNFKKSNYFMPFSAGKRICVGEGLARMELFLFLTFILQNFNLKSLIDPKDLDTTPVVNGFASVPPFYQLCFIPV
In short: (§2)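 Light output from converted D-luciferin reports remaining CYP activity. Compounds preincubate with enzyme and substrate for 15 min; NADPH regeneration (1x final) runs the reaction for 30-45 min.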

[5] = KB-3-1 P-gp reporter qHTS against the NCATS DSHEA and TCM libraries (AID 1919975); also: 0% is about no effect
In short: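 Cell viability by CellTiter-Glo luminescence following ~72 h compound exposure (concentration-response). Uses parental, non-P-gp-overexpressing KB-3-1 line, 500 cells/well in DMEM/10% FBS, attached ~4 h before dosing.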

[6] = molecular target: Cytochrome P450 1A2 (Homo sapiens) (UniProt P05177); experiment: qHTS for inhibitors of CYPIA2 against the NCATS DSHEA and TCM libraries (AID 1919976); also: potency is read from the fitted curve at half-maximal effect
Cytochrome P450 1A2 (Homo sapiens), sequence (P05177 whole entry, looked up): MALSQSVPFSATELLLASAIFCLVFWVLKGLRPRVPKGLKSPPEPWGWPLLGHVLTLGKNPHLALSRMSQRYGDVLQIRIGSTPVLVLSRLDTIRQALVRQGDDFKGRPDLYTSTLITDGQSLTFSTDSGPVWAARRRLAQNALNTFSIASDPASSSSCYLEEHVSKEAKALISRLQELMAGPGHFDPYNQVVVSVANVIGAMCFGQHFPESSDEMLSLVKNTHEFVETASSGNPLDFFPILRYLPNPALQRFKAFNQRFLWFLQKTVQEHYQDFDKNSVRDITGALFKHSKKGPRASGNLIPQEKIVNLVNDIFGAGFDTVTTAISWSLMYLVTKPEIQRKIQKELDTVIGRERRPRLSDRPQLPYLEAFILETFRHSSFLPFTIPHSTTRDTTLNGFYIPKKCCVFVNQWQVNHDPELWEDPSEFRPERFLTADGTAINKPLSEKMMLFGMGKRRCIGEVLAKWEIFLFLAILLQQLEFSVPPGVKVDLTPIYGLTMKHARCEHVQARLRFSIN
In short: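 In this quantitative HTS, inhibition of recombinant human CYP1A2 was measured as loss of luciferin-derived luminescence. Turnover ran 30-45 min at RT after NADPH regeneration solution was added.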

[7] = qHTS Counterscreen for compound interference against the NCATS DSHEA and TCM libraries (AID 1919978); conditions: firefly luciferase detection reagent interference, luminescence;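 also: compounds preincubated with 1 µM D-luciferin or buffer before detection reagent; % of control where 0% means no effect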
In short: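 With 1 uM D-luciferin or phosphate buffer only, compounds at final 19.5 nM–39.8 uM were incubated for 15 min at room temperature. Luciferase detection reagent was then added, and luminescence was measured after a further 30 min at room temperature.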

[8] = Dual reporter qHTS for agonist of Pregnane X Receptor (hPXR) against the NCATS DSHEA and TCM libraries: Fluorescence readout (AID 1920058); also: 0% is about no effect
In short: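 Measures viability of the PXR reporter HepG2 line by protease-substrate fluorescence (405/540 nm), taken 1 h after CellTiter-Fluor addition. Substances are tested as concentration series over a ~24 h exposure, with rifampicin as agonist control.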

[9] = molecular target: Nuclear receptor subfamily 1 group I member 2 (Homo sapiens) (UniProt O75469); experiment: Dual reporter qHTS for agonist of Pregnane X Receptor (hPXR) against the NCATS DSHEA and TCM libraries: Luminescence readout (AID 1920059); also: 0% is about no effect
Nuclear receptor subfamily 1 group I member 2 (Homo sapiens), sequence (O75469 whole entry, looked up): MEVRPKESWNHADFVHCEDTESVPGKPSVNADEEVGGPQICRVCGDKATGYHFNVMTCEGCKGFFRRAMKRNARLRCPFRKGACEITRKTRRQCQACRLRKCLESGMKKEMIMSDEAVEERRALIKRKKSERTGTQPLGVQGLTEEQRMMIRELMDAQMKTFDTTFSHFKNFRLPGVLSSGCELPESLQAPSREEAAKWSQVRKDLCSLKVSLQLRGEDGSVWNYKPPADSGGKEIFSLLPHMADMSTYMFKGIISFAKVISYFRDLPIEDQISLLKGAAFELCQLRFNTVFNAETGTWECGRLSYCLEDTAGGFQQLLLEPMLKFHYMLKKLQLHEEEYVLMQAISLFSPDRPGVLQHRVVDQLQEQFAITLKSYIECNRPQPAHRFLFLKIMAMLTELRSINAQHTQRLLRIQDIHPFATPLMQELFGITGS
In short: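 hPXR-LucHepG2 cells in phenol red-free DMEM with 5% charcoal-stripped FBS, 2000 cells/well, attached 5 h, then exposed 24 h at 37C to compounds; rifampicin as positive agonist control (2.8 nM–92 uM). Luciferase luminescence read.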

[10] = molecular target: Nuclear receptor subfamily 1 group I member 2 (Homo sapiens) (UniProt O75469); experiment: Dual reporter qHTS for antagonist of Pregnane X Receptor (hPXR) against the NCATS DSHEA and TCM libraries: Luminescence Readout (AID 1920060); also: 0% is about no effect
In short: (§3)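 Rifampicin-stimulated (2 uM final) hPXR-luciferase HepG2 cells were treated for 24 h with DSNP/TCM substances. Viability came from CellTiter-Fluor fluorescence, reporter activity from ONE-Glo luminescence.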

[11] = Dual reporter qHTS for antagonist of Pregnane X Receptor (hPXR) against the NCATS DSHEA and TCM libraries: Fluorescence Readout (AID 1920061); also: 0% is about no effect
In short: as §3

[12] = molecular target: Glutathione peroxidase 1 (Homo sapiens) (UniProt P07203); experiment: Primary qHTS Assay for Inhibitors of Recombinant Selenoprotein Glutathione Peroxidase 1 (GPX1) (AID 1845191); also: nearly all actives have a fitted effect of over 65% in size; also: potency is read from the fitted curve at half-maximal effect
Glutathione peroxidase 1 (Homo sapiens), sequence (P07203 whole entry, looked up): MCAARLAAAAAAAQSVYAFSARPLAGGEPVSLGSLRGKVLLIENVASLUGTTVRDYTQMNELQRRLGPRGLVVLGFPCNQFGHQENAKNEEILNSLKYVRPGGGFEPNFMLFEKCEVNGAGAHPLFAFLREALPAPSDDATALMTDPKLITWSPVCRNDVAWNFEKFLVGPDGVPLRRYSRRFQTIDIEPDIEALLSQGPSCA
In short: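 Recombinant GPX1 (10 nM final) was preincubated with compound for 30 min at room temperature, then reacted with 1 mM GSH, 0.5 mM CHP, 0.5 mM NADPH and 100 nM glutathione reductase; NADPH fluorescence (340/450 nm) was read at 0 and 15 min.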

[13] = molecular target: Cytochrome P450 3A4 (Homo sapiens) (UniProt P08684); experiment: qHTS for inhibitors of CYP3A4 against the NCATS DSHEA and TCM libraries (AID 1919971);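 also: % is scaled to controls: 0 for no effect and ±100 for the full control effect; inhibition lowers luminescence from luciferin made by CYP3A4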
Cytochrome P450 3A4 (Homo sapiens), sequence (P08684 whole entry, looked up): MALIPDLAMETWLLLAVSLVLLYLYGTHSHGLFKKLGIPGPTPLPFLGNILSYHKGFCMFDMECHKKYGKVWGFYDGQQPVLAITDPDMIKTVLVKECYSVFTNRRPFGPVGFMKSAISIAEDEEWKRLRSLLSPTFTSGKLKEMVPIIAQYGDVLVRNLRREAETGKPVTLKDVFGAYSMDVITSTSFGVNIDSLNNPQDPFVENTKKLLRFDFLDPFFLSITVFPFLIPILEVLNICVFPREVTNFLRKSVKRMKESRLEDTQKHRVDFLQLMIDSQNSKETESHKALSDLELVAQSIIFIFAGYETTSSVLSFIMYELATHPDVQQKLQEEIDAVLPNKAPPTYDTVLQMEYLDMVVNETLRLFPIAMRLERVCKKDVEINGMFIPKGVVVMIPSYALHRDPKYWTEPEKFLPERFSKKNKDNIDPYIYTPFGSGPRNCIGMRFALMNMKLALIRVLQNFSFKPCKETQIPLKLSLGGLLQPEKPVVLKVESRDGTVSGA
In short: as §2

[14] = molecular target: Cytochrome P450 2D6 (Homo sapiens) (UniProt P10635); experiment: qHTS for inhibitors of CYP2D6 against the NCATS DSHEA and TCM libraries (AID 1919972); also: % is scaled to controls: 0 for no effect and ±100 for the full control effect
Cytochrome P450 2D6 (Homo sapiens), sequence (P10635 whole entry, looked up): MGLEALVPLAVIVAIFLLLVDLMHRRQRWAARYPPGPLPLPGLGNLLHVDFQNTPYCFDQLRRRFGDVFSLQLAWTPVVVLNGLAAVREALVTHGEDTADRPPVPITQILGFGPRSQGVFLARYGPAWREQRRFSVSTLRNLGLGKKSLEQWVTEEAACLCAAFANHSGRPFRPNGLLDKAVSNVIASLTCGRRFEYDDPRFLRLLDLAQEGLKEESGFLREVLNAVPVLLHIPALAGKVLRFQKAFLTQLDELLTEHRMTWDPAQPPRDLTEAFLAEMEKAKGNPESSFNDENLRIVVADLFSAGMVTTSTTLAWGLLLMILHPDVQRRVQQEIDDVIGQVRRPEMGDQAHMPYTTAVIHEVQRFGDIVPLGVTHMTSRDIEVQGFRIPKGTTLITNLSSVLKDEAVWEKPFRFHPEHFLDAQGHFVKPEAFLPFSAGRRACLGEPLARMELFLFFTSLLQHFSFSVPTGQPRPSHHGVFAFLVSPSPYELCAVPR
In short: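 Steps: enzyme plus luciferin substrate dispensed; test substances pinned; 15 min RT; 1x NADPH regenerating solution added, 30–45 min RT protected from light; detection reagent, 30 min RT; luminescence measured. Minus-enzyme wells as background.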

[15] = molecular target: Cytochrome P450 2C9 (Homo sapiens) (UniProt P11712); experiment: qHTS for inhibitors of CYP2C9 against the NCATS DSHEA and TCM libraries (AID 1919973); also: potency is read from the fitted curve at half-maximal effect
Cytochrome P450 2C9 (Homo sapiens), sequence (P11712 whole entry, looked up): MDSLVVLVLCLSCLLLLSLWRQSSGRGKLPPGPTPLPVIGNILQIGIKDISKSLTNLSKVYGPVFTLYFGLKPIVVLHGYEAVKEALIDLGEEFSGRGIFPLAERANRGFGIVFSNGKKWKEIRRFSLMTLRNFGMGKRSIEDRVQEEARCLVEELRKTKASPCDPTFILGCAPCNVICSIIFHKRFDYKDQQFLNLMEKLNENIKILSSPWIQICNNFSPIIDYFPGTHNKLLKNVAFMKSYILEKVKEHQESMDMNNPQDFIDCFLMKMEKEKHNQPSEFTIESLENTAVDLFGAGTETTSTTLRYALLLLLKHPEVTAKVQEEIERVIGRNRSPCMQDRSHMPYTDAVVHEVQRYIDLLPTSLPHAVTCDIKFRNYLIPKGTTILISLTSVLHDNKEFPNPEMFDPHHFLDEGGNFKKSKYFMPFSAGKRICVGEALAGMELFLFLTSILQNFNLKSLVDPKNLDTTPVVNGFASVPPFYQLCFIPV
In short: as §2

Oc1cccc(O)c1O
inactive: Potency [1] | outcome [2] | outcome [3] | Potency [4] | outcome [5] | Potency [6] | max response [7] -3.78% | outcome [8] | Potency [9] | outcome [10] | outcome [11]

CCCc1nc(C(C)(C)O)c(C(=O)OCc2oc(=O)oc2C)n1Cc1ccc(-c2ccccc2-c2nn[nH]n2)cc1
inactive: Potency [12]

CC1=CCC2CC1C2(C)C (stereo unspecified)
inactive: outcome [2] | outcome [3] | outcome [13] | outcome [14] | Potency [15] | outcome [5] | max response [7] 3.27% | outcome [8] | Potency [9] | outcome [10] | outcome [11]
active: Potency [6] 3.55 µM

C=C(C)C1CC=C(C)CC1 (stereo unspecified)
inactive: Potency [12]

CCC(O)c1ccccc1 (stereo unspecified)
inactive: Potency [12]

O=S(=O)(O)CCCS(=O)(=O)O
inactive: Potency [12]

CO/N=C(\C(=O)N[C@@H]1C(=O)N2C(C(=O)O)=C(CSc3nnnn3C)CS[C@H]12)c1csc(N)n1
active: Potency [12] 11.4 µM

CC(C)=CCC/C(C)=C/CC/C(C)=C/CC/C(C)=C/CC1=C(C)C(=O)c2ccccc2C1=O
active: Potency [15] 14.1 µM
inactive: Potency [1] | outcome [2] | outcome [3] | Potency [12] | outcome [14] | Potency [6] | max response [7] -2.14% | outcome [8] | outcome [10] | outcome [11]

NC[C@@H]1O[C@H](O[C@H]2[C@@H](O)[C@H](O[C@@H]3[C@@H](O)[C@H](N)C[C@H](N)[C@H]3O[C@H]3O[C@H](CO)[C@@H](O)[C@H](O)[C@H]3N)O[C@@H]2CO)[C@H](N)[C@@H](O)[C@@H]1O
inactive: outcome [12] inactive [at 0.4 µM]

Cc1ncc(C[n+]2csc(CCO)c2C)c(N)n1
inactive: Potency [1] | outcome [2] | outcome [3] | Potency [12] | outcome [13] | outcome [14] | outcome [5] | max response [7] -0.256% | outcome [8] | Potency [9] | outcome [11]
